# From PubChem BioAssay
# Pol kappa inh-1 – qHTS for Inhibitors of Polymerase Kappa; DNA polymerase kappa (Homo sapiens), Q9UBT6; purified Pol kappa, fluorescent DNA synthesis assay, 10 min; Potency, µM (highest dose often 107 µM), without a hit: at the highest dose activity, negative = inhibition, usual class: inhibitors; 400,000 tested, 0.53% active; further: potency means the concentration at half of the fitted maximal effect; on the % scale 0 is the no-effect control and ±100 the full control effect
# Target sequence (Q9UBT6 whole entry, looked up): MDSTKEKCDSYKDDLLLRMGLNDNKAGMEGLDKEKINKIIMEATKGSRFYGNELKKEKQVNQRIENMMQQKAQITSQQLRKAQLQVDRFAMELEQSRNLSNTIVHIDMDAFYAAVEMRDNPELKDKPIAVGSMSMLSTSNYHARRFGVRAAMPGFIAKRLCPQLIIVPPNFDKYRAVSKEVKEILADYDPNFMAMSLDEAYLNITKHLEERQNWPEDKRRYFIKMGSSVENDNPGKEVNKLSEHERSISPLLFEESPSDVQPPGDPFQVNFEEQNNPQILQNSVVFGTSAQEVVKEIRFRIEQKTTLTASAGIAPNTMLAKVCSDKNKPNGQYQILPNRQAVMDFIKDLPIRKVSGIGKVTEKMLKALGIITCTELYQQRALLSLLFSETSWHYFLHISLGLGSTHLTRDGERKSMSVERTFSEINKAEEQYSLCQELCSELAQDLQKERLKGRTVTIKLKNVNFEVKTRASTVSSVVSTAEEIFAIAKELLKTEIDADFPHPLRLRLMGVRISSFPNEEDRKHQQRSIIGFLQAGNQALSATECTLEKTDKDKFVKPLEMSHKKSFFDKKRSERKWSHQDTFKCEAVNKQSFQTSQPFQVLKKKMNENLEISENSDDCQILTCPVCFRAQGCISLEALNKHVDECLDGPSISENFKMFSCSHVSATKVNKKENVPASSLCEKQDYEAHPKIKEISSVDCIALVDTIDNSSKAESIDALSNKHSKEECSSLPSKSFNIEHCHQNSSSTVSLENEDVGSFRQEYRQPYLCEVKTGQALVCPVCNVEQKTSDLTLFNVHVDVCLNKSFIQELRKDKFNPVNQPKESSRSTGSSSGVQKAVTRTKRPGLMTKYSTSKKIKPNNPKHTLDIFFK
#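 Here, compound and 10 nM enzyme are combined for 15 min at room temperature; adding 50 nM substrate (final) starts DNA synthesis, tracked by fluorescence at 0 and 10 min against buffer-only wells.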
# Pol beta inh – qHTS Assay for Inhibitors of DNA Polymerase Beta; P06746; Pol beta primer extension/strand displacement, fluorescence kinetic; Potency, µM (doses to about 114 µM), for the others: at the top dose activity change, negative = inhibition, usual class: inhibitors; 340,000 tested, 1.3% active; AID 485314, 2010; further: potency means the concentration at half of the fitted maximal effect; on the % scale 0 is the no-effect control and ±100 the full control effect
#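 Homogeneous kinetic assay of primer extension and strand displacement by 10 nM Pol beta, preincubated 15 min at room temperature with compound before 50 nM substrate (final) was added. Read at 0 and 10 min; four-parameter Hill fit.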
# PI5P4K alpha inh – qHTS for Inhibitors of phosphatidylinositol 5-phosphate 4-kinase (PI5P4K); Phosphatidylinositol 5-phosphate 4-kinase type-2 alpha (Homo sapiens), P48426; PI5P4Kalpha enzyme, ADP-Glo luminescence, 60 min; hits give low values; max response, %; 330,000 tested, 1.2% active; AID 652105, 2013; active means max response of -50% or lower; inconclusive means between -30% and -50%; inactive means -30% or higher; further: value at the top dose of about 77 µM; on the % scale 0 is the no-effect control and ±100 the full control effect
#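 Luminescence from ADP-Glo served as readout of PI5P4Kalpha activity in a qHTS format. Reaction: enzyme, substrate, compound, ATP at 5 microM final, 60 min at RT.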
# POLI inh – qHTS for Inhibitors of Polymerase Iota | DNA polymerase iota (Homo sapiens), Q9UNA4 | Pol iota fluorescent replication assay, 10 min | Potency, µM (top dose mostly 115 µM), without a hit: at the highest dose activity, negative = inhibition, hits mostly inhibitors | 390,000 tested, 1% active; further: potency means the concentration at half of the fitted maximal effect
#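 Pol iota at 10 nM preincubated 15 min with compounds at room temperature; reaction started with fluorescent substrate, 50 nM final. Fluorescence read kinetically at 0 and 10 min; buffer-only wells as negative control.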
# Pol eta inh-1 – qHTS for Inhibitors of Polymerase Eta; 390,000 tested, 1.2% active; DNA polymerase eta (Homo sapiens), Q9Y253; recombinant Pol eta, fluorescent DNA replication assay; Potency, µM (top dose mostly 114 µM), for inactives: at the top dose activity change, negative = inhibition, hits mostly inhibitors; further: potency means the concentration at half of the fitted maximal effect; on the % scale 0 is the no-effect control and ±100 the full control effect
#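 Fluorescent replication assay: 50 nM final substrate added after a 15 min room-temperature compound preincubation with 10 nM enzyme. Signal taken at 0 min and again at 10 min.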
# WRN helicase inh – qHTS for Inhibitors of WRN Helicase. AID 651768, 2012. 360,000 tested, 0.46% active. Potency, µM (titrated, usually from 114 µM), inactives show at the highest dose activity change, negative = inhibition, hits mostly inhibitors. WRN helicase unwinding, fluorescent forked duplex, kinetic. Bifunctional 3'-5' exonuclease/ATP-dependent helicase WRN (Homo sapiens), Q14191; further: potency means the concentration at half of the fitted maximal effect; on the % scale 0 is the no-effect control and ±100 the full control effect; nearly all actives have a fitted effect of over 55% in size
#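 Kinetic red-fluorescence monitoring (525/598 nm) tracks WRN helicase activity after 100 nM fluorophore-quencher forked duplex and 2 mM ATP are added to 20 nM enzyme pretreated 15 min at room temperature with compound.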
# GALK inh confirm – Confirmation Assay for Inhibitors of Human Galactokinase (GALK). purified GALK, Kinase-Glo ATP depletion luminescence. AID 2015, 2009. 150 tested, 70% active. Potency, µM (highest dose often 115 µM), for inactives: at the top dose activity, negative = inhibition, usual class: inhibitors. shares compounds with Pol eta inh-1
# GALK redox cs – Confirmatory Assay for Inhibitors of Human Galactokinase (GALK): Phenol-HRP redox assay counterscreen; Phenol red-HRP H2O2 redox cycling, absorbance 600 nm; shares compounds with Pol eta inh-1; 150 tested, 40% active; Potency, µM (titrated, usually from 115 µM), without a hit: at the highest dose activity change, negative = H2O2 signal, hits mostly inhibitors
# HEK293 viability – Secondary Assay for Inhibitors of Human Galactokinase (GALK): HEK-293 Cell Viability Assay; shares compounds with Pol eta inh-1; HEK-293 viability, ATP luminescence (CellTiter-Glo), 24/48 h; Potency, µM (titrated, usually from 46.1 µM), inactives show at the top dose activity change, negative = cytotoxicity, hits mostly inhibitors; 170 tested, 10% active; AID 2547, 2010; further: potency means the concentration at half of the fitted maximal effect; on the % scale 0 is the no-effect control and ±100 the full control effect
# Pol kappa inh-2 – qHTS for Inhibitors of Polymerase Kappa: Confirmatory Assay for Cherry-picked Compounds; shares compounds with Pol eta inh-1; purified Pol-kappa, fluorescent strand-displacement substrate; Potency, µM, usual class: inhibitors; 920 tested, 76% active; AID 720501, 2013; further: potency means the concentration at half of the fitted maximal effect
# Pol eta inh-2 – qHTS for Inhibitors of Polymerase Eta: Confirmatory Assay for Cherry-picked Compounds | AID 720502, 2013 | 2,600 tested, 64% active | Pol eta primer extension, TAMRA/BHQ fluorescence, 10 min | Potency, µM, hits mostly inhibitors | shares compounds with Pol eta inh-1; further: potency means the concentration at half of the fitted maximal effect
# Active calls of the source: *; ? = inconclusive; . = no result given; [ ] = dose if it differs, or a comment. Sampled rows, rich in hits. Any-hit rate of the full collection: about 2.8%. Unless noted, the call rests on the fitted dose curve; in most records, active means well fitted curve in the direction sought with a large enough effect; inconclusive means small, poorly fitted or top-dose-only effect, or another doubt; inactive means no such curve, though single readings can be large; an effect the other way counts as inactive or inconclusive.
SMILES,Pol kappa inh-1,Pol beta inh,PI5P4K alpha inh,POLI inh,Pol eta inh-1,WRN helicase inh,Pol eta inh-2,others
O=Nc1c(O)ccc2cc(S(=O)(=O)O)ccc12,?,.,-18,18µM*,14µM*,-7%[11.6 µM],30*,Pol kappa inh-2=17*
Fc1ccc(C2CC(c3ccc(F)cc3)n3ncnc3N2)cc1 (stereo not drawn),2%,1%,.,0%,-11%,6%,.,
COc1ccccc1CNC(=O)c1ccc(N2CCCC2)c(NC(=O)NCCC(C)C)c1,-12%[60.1 µM],7%,.,2%,-14%,.,.,
O=C(NCCc1ccccc1)c1ccc2c(=O)[nH]c3c(C(=O)NCC4CCCO4)sc(=S)n3c2c1 (stereo not drawn),?,14%,-11,?,-7%,-21%,.,GALK inh confirm=38µM*;GALK redox cs=-1%;HEK293 viability=9%
Cc1c(C(=O)N2CCCC2)sc(NC(=O)c2ccc(Cl)cc2)c1C#N,2%,59%,-6,0%,5%,-14%,.,GALK inh confirm=?;GALK redox cs=-1%;HEK293 viability=-16%
O=C(NCCNC(=O)c1ccc(Cl)cc1Cl)c1ccc(Cl)cc1Cl,.,.,-1,.,.,-3%[57.1 µM],.,
CSc1ncnc2c1ncn2CCCN1CCN(c2ncccn2)CC1,.,.,2,.,-8%,-4%,.,
O=C(NN1C(=O)/C(=C/c2ccc(O)c(O)c2)SC1=S)c1ccccc1,40µM*,18µM*,-53*,22µM*,1.1µM*,?,?,
O=C(Nc1ccc(S(=O)(=O)Nc2nccs2)cc1)c1ccc(=O)[nH]c1,?,50µM*,?,?,20µM*,?,43*,Pol kappa inh-2=67*
COC(=O)c1c(N)n(-c2cc(Cl)cc(Cl)c2)c2nc3ccccc3nc12,-2%,-12%,.,15%,-2%,.,.,
COc1cccc(NC(=O)Cn2cc(S(=O)(=O)N3CCCC3)c(S(=O)(=O)N3CCCC3)c2)c1,-33%,?,.,?,89µM*,.,?,Pol kappa inh-2=38*
O=Cc1cn(CCC(=O)O)nc1-c1cc2ccccc2o1,?,18µM*,-10,?,20µM*,-16%[57.1 µM],?,Pol kappa inh-2=21*
Cc1nc(N2CCCCC2)[nH]c(=O)c1CN(C)N=O,.,.,6,.,-11%,-7%,.,
Cc1ccc2c(=O)cc(C(=O)Nc3nc4ccc(Cl)cc4s3)oc2c1C,?,6.3µM*,.,?,79µM*,.,?,
Cn1cc(Br)c(C(=O)Nc2sc3c(c2C#N)CCC3)n1,-9%,1%,-12,107%,-9%,-23%,.,
O=C(/C=C/c1cccnc1)c1cc(F)ccc1O,15%,27%,0,38%,-5%,2%,.,
CC(C)(C)c1nnc(N/N=C/c2cc(Br)ccc2O)n(N)c1=O,-9%,-14%,?,10%,-16%,-13%,.,
COc1ccc(/C=N/NC(=O)c2cccnc2)cc1COc1ccc([N+](=O)[O-])c(C)c1,-10%,-14%,0,34%,2%,-3%,.,
N#Cc1c(NC(=O)c2ccncc2)sc2c1CCC2,?,14µM*,.,?,32µM*,?,76*,
Cc1cc(NC(=O)c2cc([N+](=O)[O-])cc([N+](=O)[O-])c2C)no1,?,?,-29,56µM*,32µM*,-17%,?,
COc1ccc(-n2c(=O)c3c4c(sc3n(Cc3ccc(C)cc3C)c2=O)CCC4)c(OC)c1,-14%,3%,.,-9%,-5%,.,.,
NC(=O)c1ccc(-n2nnnc2SCC(=O)c2ccc(O)c(O)c2)cc1,25µM*,10µM*,?,14µM*,10µM*,35µM*,43*,
Cc1ccc(Cl)cc1N1CCN(C(=O)CN(c2ccccc2)S(=O)(=O)N(C)C)CC1,?,10µM*,-28,25µM*,50µM*,-11%[11.6 µM],.,Pol kappa inh-2=?
CCCCNC(=O)c1sc(=S)n2c1[nH]c(=O)c1ccccc12,-15%,?,-1,-10%,?,?,.,
Cc1nnc(SCC2=C(C(=O)O)N3C(=O)C(NC(=O)C(C)n4nc(C(F)(F)F)cc4C)C3SC2)s1 (stereo not drawn),-33%,18µM*,1,-19%,22µM*,-12%[11.6 µM],27*,
SMILES,Pol kappa inh-1,Pol beta inh,PI5P4K alpha inh,POLI inh,Pol eta inh-1,WRN helicase inh,Pol eta inh-2,others
CCOC(=O)c1ccc(NC(=O)c2c(NCc3cccs3)sc3c2CCCCC3)cc1,-8%[60.1 µM],?,.,?,79µM*,.,?,
O=C(CSCC(=O)c1ccc([N+](=O)[O-])cc1)c1ccc([N+](=O)[O-])cc1,.,.,?,.,.,-9%,.,
CCOC(=O)Nc1sc2c(c1C#N)CCC(C)C2 (stereo not drawn),-6%,-1%,11,28%,-23%,-4%,.,
CCOC(=O)C1=CNS(=O)(=O)NC1c1ccc(C(=O)OC)cc1 (stereo not drawn),5%,.,-5,1%,-11%,-8%,.,
Cc1ccn2cc(CC(=O)O)nc2c1,?,13µM*,-1,?,14µM*,-9%,67*,
CCOC(=O)c1ccccc1NC(=O)Cn1c(=O)n(Cc2ccc(C(=O)NCc3ccc4c(c3)OCO4)cc2)c(=O)c2ccccc21,-3%,-21%,.,0%,-9%,.,.,
O=C(NC1CCCCC1)c1sc(=S)n2c1[nH]c(=O)c1ccccc12,-23%,18µM*,36,-25%,25µM*,50µM*,.,Pol kappa inh-2=?
